Assay outcomes from PubChem.
Sampled rows, rich in hits. Any-hit rate of the full collection: about 2.4%.
HSP90 inh = blocks HSP90-mediated luciferase refolding in reticulocyte lysate. Rabbit reticulocyte lysate, luciferase refolding luminescence, 3 h. inhibition, % at 5.6 µM. 290,000 compounds, 0.91% hits. AID 1789;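 active = inhibition above the screen-wide mean plus 3 SD, computed separately per campaign, cut at about 16% in these data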;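 note: 0% = DMSO wells and 100% = 60 µM geldanamycin wells; inhibitors lower the luminescence because luciferase stays unfolded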
STAT1 blocker = inhibitors of IFN-gamma induced STAT1 signaling. NIH 3T3 STAT1-luciferase reporter, luminescence. inhibition, % at 5.5 µM. 200,000 compounds, 0.35% hits;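 active = inhibition above a set limit, the mean inhibition across all tested compounds plus 3 SD, cut at about 34% in these data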;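 note: 0% = IFN-gamma with DMSO and 100% = IFN-gamma with 300 µM nifuroxazide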
HSF1 inh = HSF1 inhibition; NIH3T3-HGL HSE-luciferase, MG132-induced, luminescence 8 h; stronger effect = lower value; activity change, negative = inhibition, % at 7.5 µM (by protocol); 300,000 compounds, 0.77% hits; AID 2098;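 active = more than half of replicate wells show activity change below -50%, luminescence cut by over half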;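 note: luciferase reports HSF-1 transcriptional activity via heat shock element; 0% = median of DMSO wells and -100% = zero luminescence signal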
PPC-1+TRAIL kill = compounds killing PPC-1 cancer cells with TRAIL present (potentiator screen, no TRAIL-free arm). PPC-1 cells + TRAIL, ATPLite viability luminescence. cell killing (% activity), % at 4 µM or 5 µM. 220,000 compounds, 0.41% hits;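 active = cell killing above 50% in the first pass at 4 µM, then a duplicate retest at 5 µM averaging 50% or more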;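 note: plate controls were cells with TRAIL plus DMSO for no effect and medium-only wells lacking cells for full effect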
STAT3 inh = reduces IL-6 driven STAT3 reporter signal | U3A cells, IL-6 STAT3-luciferase reporter, luminescence; host cell line lacks STAT1 | inhibition, % at 5.5 µM | 190,000 compounds, 0.89% hits | AID 862;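 active = inhibition above the mean inhibition across all screened compounds plus 3 SD, cut at about 44% in these data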;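 note: 0% = DMSO only wells and 100% = 100 µM nifuroxazide control wells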
TRAIL sens C8 = caspase-8 TRAIL sensitization; NB7+C8 cells + TRAIL, ATPlite viability luminescence; inhibition (viability loss, TRAIL sensitization), % at 10 µM; 360,000 compounds, 1% hits; AID 624354;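 active = compounds causing at least 50% loss of cell viability in the single-dose screen, relative to plate controls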
HSP90 inh confirm = HSP90 inhibition, confirmation assay; shares compounds with HSP90 inh; AID 1846; rabbit reticulocyte lysate, luciferase refolding luminescence, 3 h; inhibition, % at 5.9 µM; 2,300 compounds, 64% hits; in the data active = inhibition above about 18%;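 note: 0% = vehicle wells and 100% = reference inhibitor wells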
FLuc counter = firefly luciferase inhibition, HSP90 counter-screen. 2,300 compounds, 48% hits. inhibition, % at 5.9 µM. purified native firefly luciferase, luminescence. shares compounds with HSP90 inh;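 active = inhibition above the mean inhibition of all tested sample wells plus 3 SD, cut at about 10% in these data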;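 note: 0% = DMSO with luciferase and 100% = wells lacking luciferase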
Target sequence (P08659 whole entry, looked up): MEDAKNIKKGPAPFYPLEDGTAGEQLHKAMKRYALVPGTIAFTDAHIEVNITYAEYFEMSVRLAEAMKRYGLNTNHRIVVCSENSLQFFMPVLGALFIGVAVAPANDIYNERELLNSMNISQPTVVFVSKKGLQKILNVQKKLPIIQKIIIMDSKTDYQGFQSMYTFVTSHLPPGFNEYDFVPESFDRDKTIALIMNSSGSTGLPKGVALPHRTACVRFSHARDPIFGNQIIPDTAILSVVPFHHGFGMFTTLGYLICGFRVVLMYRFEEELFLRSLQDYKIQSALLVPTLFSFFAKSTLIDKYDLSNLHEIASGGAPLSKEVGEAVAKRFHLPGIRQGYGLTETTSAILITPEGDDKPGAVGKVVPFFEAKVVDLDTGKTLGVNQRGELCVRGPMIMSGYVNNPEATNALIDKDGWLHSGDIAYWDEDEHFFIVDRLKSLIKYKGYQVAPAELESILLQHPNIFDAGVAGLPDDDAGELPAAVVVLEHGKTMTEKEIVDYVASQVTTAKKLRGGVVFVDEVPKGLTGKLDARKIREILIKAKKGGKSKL
* hit, by the source's call; ? = inconclusive; nt = not tested or not shown.

SMILES	HSP90 inh	STAT1 blocker	HSF1 inh	PPC-1+TRAIL kill	STAT3 inh	TRAIL sens C8	HSP90 inh confirm	FLuc counter
COc1ccc2nc3cc(Cl)ccc3c(C#N)c2c1	0	nt	-1	10	nt	-5	nt	nt
C#CCOCCOCCOCCNc1nc(N2CCN(C(=O)CCCCCCCCCCNC(=O)[C@H]([C@@H](C)CC)n3cc(CCCCN=C(N)N)nn3)CC2)nc(N2CCN(C(=O)CCCCCCCCCCNC(=O)[C@H](CO)n3cc(CCCCCN)nn3)CC2)n1	nt	nt	nt	nt	nt	40	nt	nt
CCC[C@@H](CN[C@@H](CNC)C(C)C)NCCCCc1ccccc1	-2	nt	7	nt	nt	4	nt	nt
CC(C)(C)c1cc(NC(=O)c2ccco2)no1	19*	nt	25	nt	nt	43	31*	12*
Cc1c(NC(=S)NC(=O)c2sc3ccccc3c2Cl)cccc1C(=O)O	43*	-22	?	4	25	18	63*	11*
CC1CN/C(=C\C(=O)c2ccc(Cl)cc2)C(=O)N1 (stereo not given)	22*	-27	0	28	31	14	40*	24*
O=C(NC1=NCCS1)c1sc2ccccc2c1Cl	-2	-79	20	35	2	35	nt	nt
N/C(=N\OC(=O)/C=C/c1ccccc1Cl)c1ccncc1	31*	-17	19	nt	16	8	2	-19
COC(=O)c1ccc(Nc2nc3ccc(C)cc3n3cnnc23)cc1	38*	nt	-12	nt	nt	-7	42*	10*
COC(=O)c1ccc2nc(Nc3nc4ccc(F)cc4s3)sc2c1	83*	64*	-89*	14	92*	1	90*	81*
CN(C)c1ccc(/C=N/Nc2cccc(C(=O)O)c2)cc1	76*	nt	-8	nt	nt	0	97*	94*
O=C1NC(=O)/C(=C\c2ccc(OCc3cccc(C(=O)O)c3)c(Cl)c2)N1	31*	71*	-55*	10	73*	7	45*	50*
COc1ccc(OC)c(/C=N/Nc2nncn2/N=C/c2cc(OC)ccc2OC)c1	42*	-2	38	12	-8	-14	-2	-12
O=C(O)/C(=C\c1ccc(-c2ccccc2[N+](=O)[O-])o1)c1ccccc1	34*	nt	8	nt	nt	-3	-5	-9
COc1ccc(C(=O)Nc2sc3c(c2C#N)CCN(C(C)=O)C3)cc1	1	19	-4	-12	37	-4	nt	nt
Cc1cccc(NC(=O)c2ccc3c(c2)OCCO3)c1	34*	nt	18	nt	nt	87*	48*	36*
CCC(=O)N1CCCC(C)(C(=O)Nc2nccc3ccccc23)C1 (stereo not given)	nt	nt	nt	nt	nt	-2	nt	nt
Cc1ccc(OCC(=O)N(C)CC(=O)N(CC(C)C)c2c(N)n(CC(C)C)c(=O)[nH]c2=O)c(C)c1	nt	nt	-3	nt	nt	-10	nt	nt
O=C(COc1ccc(Cl)cc1Cl)NC(=O)N1CCCCC1	28*	-25	18	18	5	-10	37*	31*
CN(C(=O)CSc1nnc(-c2ccccc2)o1)c1c(N)n(Cc2ccccc2)c(=O)[nH]c1=O	19*	5	-3	17	4	-6	-3	-1
CCN(CC)CCN(C(=O)c1ccc2ncsc2c1)c1nc2cc3c(cc2s1)OCO3	34*	nt	-22	nt	nt	7	34*	16*
CCOC(=O)c1ccc(N/C=C/C(=O)c2ccc(OC)c(OC)c2)cc1	0	-5	-35	8	9	18	nt	nt
O=C(COc1ccc2ccccc2c1)NC1=NCCS1	2	-29	16	11	37	32	nt	nt
C[C@@H](CO)NC(=O)c1[nH]cnc1C(=O)Nc1cccc(Cl)c1	nt	nt	nt	nt	nt	16	nt	nt
CCOc1ccc(/C=C2\SC(=S)N(CCC(=O)N(CCO)c3ccccc3)C2=O)cc1	7	nt	7	nt	nt	34	nt	nt
SMILES	HSP90 inh	STAT1 blocker	HSF1 inh	PPC-1+TRAIL kill	STAT3 inh	TRAIL sens C8	HSP90 inh confirm	FLuc counter
CCOc1cc(N2CCOCC2)c(OCC)cc1NC(=O)CN1C(=O)NC2(CCCCCCC2)C1=O	-4	0	13	-11	-5	3	nt	nt
COc1ccc(C(=O)c2coc3ccc(O)c(CN(C)C)c23)cc1	35*	-3	51	-12	6	-3	-6	-13
CCOc1ccc(OCCOCCOc2c(Cl)cccc2Cl)cc1	-2	5	0	nt	4	-1	nt	nt
COC1=C/C(=C/c2c(O)c(C#N)c3ccccn23)C=CC1=O	26*	nt	-6	3	nt	-18	0	-1
Cc1ccc(C(=O)Nc2ccccc2C(=O)NC(Cc2ccccc2)C(=O)O)cc1 (stereo not given)	-1	-3	-4	16	7	11	nt	nt
Cc1ccc(NC(=S)/C(=C(\[O-])c2ccc(C)c([N+](=O)[O-])c2)[n+]2ccccc2)cc1C	31*	-8	?	-7	-9	nt	17*	-16
COc1ccc(NC(=O)N2CCc3ccccc32)cc1	19*	-18	25	14	43	56*	37*	23*
Cc1ccc2nc(-c3ccc(SCC(=O)Nc4nc(C)cs4)nc3)[nH]c2c1	2	-52	46	48	-16	48	nt	nt
C=CCn1c(SCC(=O)NCCOC)nnc1-c1cc2c(s1)CCC(CC)C2 (stereo not given)	52*	0	4	14	4	13	2	-12
CC(=C\c1ccccc1)/C=C1/SC(=S)N(CCCC(=O)O)C1=O	1	nt	-8	nt	nt	6	nt	nt
COc1ccccc1Nc1nc(-c2sc(N)nc2C)cs1	31*	nt	2	nt	nt	-23	2	-16
N#Cc1ccc(-c2nc3ccc(Cl)cn3c2Cc2ccccc2)cc1	nt	nt	nt	nt	nt	-6	nt	nt
CCC(CC)C1C(C#N)=C(N)Oc2n[nH]c(-c3ccccc3)c21 (stereo not given)	18*	4	11	-2	12	32	-8	-2
O=C(O)c1ccc(-c2nnc(-c3ccccc3)o2)cc1	58*	nt	23	nt	nt	-8	58*	14*
CCOc1ncccc1C(=O)OCC(=O)Nc1c(C)cc(C)cc1C	-6	3	-1	-10	5	4	nt	nt
O=C(CCN1C(=O)/C(=C/C=C/c2ccccc2)SC1=S)Nc1ccccn1	1	1	45	7	5	30	nt	nt
Cc1cc(Cl)ccc1NC(=O)C1COc2ccccc2O1 (stereo not given)	-4	nt	13	nt	nt	-9	nt	nt
Nc1ncnc2c1ncn2[C@@H]1O[C@H](C(=O)N2CCC[C@@H]2C(=O)OCc2ccccc2)[C@@H](O)[C@H]1O	nt	nt	nt	nt	nt	-8	nt	nt
CC1(c2nnnn2Cc2ccccc2)CCC(=O)N1Cc1cccs1 (stereo not given)	nt	nt	nt	nt	nt	0	nt	nt
Cc1ccnc(N/C=C/C(=O)c2ccc(Br)cc2)c1	9	nt	26	nt	nt	44	nt	nt
CCc1c(C)[nH]c(C(=O)OCc2ccccc2)c1C	24*	-59	35	6	7	2	-2	-13
O=C(Cn1c(=O)n(Cc2ccc(F)cc2)c(=O)c2ccccc21)NCC1CCCO1 (stereo not given)	18*	nt	-5	nt	nt	-28	-7	-11
CCCC(=O)NC(c1ccccc1)c1ccc2cccnc2c1O (stereo not given)	20*	nt	-43	nt	nt	-24	18*	-3
